{"source": "PubChem BioAssay", "note": "Calls of active or inactive are those of the source.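 The calls were made as follows, unless noted: active = inhibition above 50%; inactive = the rest.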"}
{"assay": "antimalarial activity against Dd2 strain (AID 2302;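 active = growth inhibition above 50% at the single 2 µM test dose, taken to imply half-maximal potency below 2 µM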;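 also: 0% = DMSO untreated growth and 100% = chloroquine plus artemisinin killed control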)", "details": "P. falciparum Dd2 in RBCs, LDH growth readout, 72 h; at 2 µM; stronger effect = higher value"}
{"smiles": "CCN(CC)CCCNC(=O)/C(=C/C=C/c1cc2cc(Cl)c(Cl)cc2[nH]1)OC", "growth inhibition": "21% (inactive)"}
{"smiles": "O=C1OC2(CN1CC1CCN(Cc3ccc(-n4ccnc4)cc3)C1)c1ccccc1-c1ccccc12", "note": "(stereo not given)", "growth inhibition": "-5% (inactive)"}
{"smiles": "Cc1ccc(NC(=O)c2ccc3ncccc3c2)cc1OC1CCN(CCC(C)C)CC1", "growth inhibition": "48% (inactive)"}
{"smiles": "Nc1ncc(-c2ccc(F)cc2)cc1-c1nc2ccc(Cl)cc2[nH]1", "growth inhibition": "44% (inactive)"}
{"smiles": "N#Cc1ccccc1N1CCN(C2CCC(NC(=O)c3n[nH]c4cc(C(F)(F)F)ccc34)CC2)CC1", "note": "(stereo not given)", "growth inhibition": "34% (inactive)"}
{"smiles": "Cc1ccc(NC(=O)N2CCN(CCCCCNC(=O)/C=C/c3ccc(Cl)c(Cl)c3)CC2)cc1C", "growth inhibition": "-5% (inactive)"}
{"smiles": "Cc1nnc(NC(=O)c2cn(-c3ccccc3)nc2-c2ccccc2C)o1", "growth inhibition": "87% (active)"}
{"smiles": "CN1CCN(c2cc3c(cc2Cl)CCN3C(=O)Nc2ccc(NC(=O)c3ccc(C(F)(F)F)cc3)cc2)CC1", "growth inhibition": "99% (active)"}
{"smiles": "Cc1ccc(-c2ccc3c(c2)C=C(C(=O)NC2CCN(CCNC(=O)c4cccs4)CC2)CCC3)cc1", "growth inhibition": "30% (inactive)"}
{"smiles": "COC(=O)c1ccc(NC(=O)Nc2ccc(Cn3ncc(N4CCCNCC4)c(Cl)c3=O)cc2)cc1", "growth inhibition": "43% (inactive)"}
{"smiles": "CC1(C)N=C(N)N=C(N)N1OCCCOc1cc(Cl)cc(Cl)c1", "growth inhibition": "97% (active)"}
{"smiles": "O=C(Nc1ccc2ccccc2c1)c1ccc(CN2CCC(Cc3ccccc3)CC2)cc1", "growth inhibition": "10% (inactive)"}
{"smiles": "Cc1cc2c(cc1Cl)N(C(=O)Nc1cc(F)cc(-c3cncnc3)c1)CC2", "growth inhibition": "59% (active)"}
{"smiles": "COc1ccc(C2=CCN(c3ccc(Cl)c(Cl)c3)C2=O)cc1OCCN1CCCCC1", "growth inhibition": "99% (active)"}
{"smiles": "COc1ccc(CNC(=O)c2cnc3c(O)cccc3c2Nc2cccc(NC(=O)c3ccc(Cl)c([N+](=O)[O-])c3)c2)cc1", "growth inhibition": "21% (inactive)"}
{"smiles": "C=CCN1C(=O)C(=Cc2cc(Br)ccc2O)SC1=Nc1ccccc1", "growth inhibition": "55% (active)"}
{"smiles": "O=C(Nc1ccc(F)cc1)NC1CCN(c2ccnc3cc(Cl)ccc23)C1", "note": "(stereo not given)", "growth inhibition": "67% (active)"}
{"smiles": "CC(C)c1ccc(CN2CCC(NC(=O)c3ccc(-c4cccc(F)c4)s3)CC2)cc1", "growth inhibition": "12% (inactive)"}
{"smiles": "O=C(Nc1ccc(OC2CCN(Cc3ccccc3)C2)c(Cl)c1)c1ccco1", "note": "(stereo not given)", "growth inhibition": "94% (active)"}
{"smiles": "CN1CCN(Cc2cccc(-c3cc4nccc(Nc5ccc(Oc6ccccc6)cc5)c4cc3Cl)c2)CC1", "growth inhibition": "96% (active)"}
{"smiles": "COc1ccc(CC(=O)NC(CCCN2CCC(c3ccccc3)CC2)c2ccc(Cl)c(Cl)c2)cc1OC", "note": "(stereo not given)", "growth inhibition": "57% (active)"}
{"smiles": "NC1CCN(Cc2cccc(-c3cccc(-c4nc5ccccc5[nH]4)c3)c2)C1", "note": "(stereo not given)", "growth inhibition": "-2% (inactive)"}
{"smiles": "COc1c(Br)cc(Br)cc1C(C)=O", "growth inhibition": "-2% (inactive)"}
{"smiles": "N[C@@H](CCNC1CCN(c2cccc(C(F)(F)F)c2)CC1)Cc1ccc(F)c(F)c1", "growth inhibition": "69% (active)"}
{"smiles": "COc1ccc(CN2CCCN(Cc3cccc(NC(=O)c4ccc(Cl)c(Cl)c4)c3)CC2)cc1", "growth inhibition": "19% (inactive)"}
{"smiles": "CN(C)CCOc1cc(O)c2c(c1)OC(C)(C)C=C2c1cccs1", "growth inhibition": "10% (inactive)"}
{"smiles": "COc1nc(-n2ccc(=N)cc2)nc2ccccc12", "growth inhibition": "45% (inactive)"}
{"smiles": "CCC(C)C(COC(=O)c1cc(OC)c(OC)c(OC)c1)N(C)CCN(C)C(COC(=O)c1cc(OC)c(OC)c(OC)c1)C(C)CC", "note": "(stereo not given)", "growth inhibition": "45% (inactive)"}
{"smiles": "CSc1ccc(C=CC(=O)NC(=O)c2ccccc2O)cc1", "growth inhibition": "96% (active)"}
{"smiles": "O=C(N[C@@H](CC1CCCCC1)C(=O)NCc1cccc2ccccc12)c1ccc(O)c(-c2ccc(Cl)c(Cl)c2)c1", "growth inhibition": "99% (active)"}
{"smiles": "Cc1ccc(C(C)C)c(Oc2cnc(NC(CO)c3ccccc3)nc2N)c1", "note": "(stereo not given)", "growth inhibition": "0% (inactive)"}
{"smiles": "CS(=O)(=O)CCNCc1nc(-c2ccc3c(=O)[nH]cnc3c2)cs1", "growth inhibition": "96% (active)"}
{"smiles": "CN1CCN(c2cccc(-c3nnc(-c4ccc(OCC(=O)NCc5ccc(C(F)(F)F)cc5)c([N+](=O)[O-])c4)o3)c2)CC1", "growth inhibition": "44% (inactive)"}
{"smiles": "COC(=O)c1sc2ccccc2c1NC(=O)c1ccc(C)c(C)c1", "growth inhibition": "48% (inactive)"}
{"smiles": "c1ccc(CN2CCN(c3cc(-c4cncc(-c5ccccc5)c4)nc(-c4ccccc4)n3)CC2)cc1", "growth inhibition": "12% (inactive)"}
{"smiles": "CCC(C)CN1CCN(c2ccc(NC(=O)c3cccs3)cc2)CC1C", "note": "(stereo not given)", "growth inhibition": "94% (active)"}
{"smiles": "COc1ccc2nc3cc(Cl)ccc3c(Nc3ccc(O)c(CN4CC5CCC(CC5)C4)c3)c2c1", "growth inhibition": "100% (active)"}
{"smiles": "CC(C)(O)CC(C)(C)c1cc(Cl)ccc1O", "growth inhibition": "1% (inactive)"}
{"smiles": "COc1ccc(NS(=O)(=O)c2ccc(C(=O)Nc3ccc(OC(F)(F)F)cc3)cc2)cc1N1CCN(CC2CC2)CC1", "growth inhibition": "-2% (inactive)"}
{"smiles": "COc1ccc2nccc([C@@H](O)CN3CCC(NC(=O)c4cc5cccnc5[nH]4)CC3)c2c1", "growth inhibition": "6% (inactive)"}
{"assay": "HepG2 cytotoxicity, primary screen, cytotoxicity control for P. falciparum antimalarial project, cell-based, ATP luminescence (AID 2303);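 also: 0% = DMSO wells and 100% = digitonin-killed cells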", "details": "HepG2 viability, 24-48 h, at 10 µM, stronger effect = higher value"}
{"smiles": "CCN(CC)CCCNC(=O)/C(=C/C=C/c1cc2cc(Cl)c(Cl)cc2[nH]1)OC", "inhibition": "38% (inactive)"}
{"smiles": "O=C1OC2(CN1CC1CCN(Cc3ccc(-n4ccnc4)cc3)C1)c1ccccc1-c1ccccc12", "note": "(stereo not given)", "inhibition": "25% (inactive)"}
{"smiles": "Cc1ccc(NC(=O)c2ccc3ncccc3c2)cc1OC1CCN(CCC(C)C)CC1", "inhibition": "2% (inactive)"}
{"smiles": "Nc1ncc(-c2ccc(F)cc2)cc1-c1nc2ccc(Cl)cc2[nH]1", "inhibition": "45% (inactive)"}
{"smiles": "N#Cc1ccccc1N1CCN(C2CCC(NC(=O)c3n[nH]c4cc(C(F)(F)F)ccc34)CC2)CC1", "note": "(stereo not given)", "inhibition": "15% (inactive)"}
{"smiles": "Cc1ccc(NC(=O)N2CCN(CCCCCNC(=O)/C=C/c3ccc(Cl)c(Cl)c3)CC2)cc1C", "inhibition": "7% (inactive)"}
{"smiles": "Cc1nnc(NC(=O)c2cn(-c3ccccc3)nc2-c2ccccc2C)o1", "inhibition": "37% (inactive)"}
{"smiles": "CN1CCN(c2cc3c(cc2Cl)CCN3C(=O)Nc2ccc(NC(=O)c3ccc(C(F)(F)F)cc3)cc2)CC1", "inhibition": "98% (active)"}
{"smiles": "Cc1ccc(-c2ccc3c(c2)C=C(C(=O)NC2CCN(CCNC(=O)c4cccs4)CC2)CCC3)cc1", "inhibition": "27% (inactive)"}
{"smiles": "COC(=O)c1ccc(NC(=O)Nc2ccc(Cn3ncc(N4CCCNCC4)c(Cl)c3=O)cc2)cc1", "inhibition": "-1% (inactive)"}
{"smiles": "CC1(C)N=C(N)N=C(N)N1OCCCOc1cc(Cl)cc(Cl)c1", "inhibition": "62% (active)"}
{"smiles": "O=C(Nc1ccc2ccccc2c1)c1ccc(CN2CCC(Cc3ccccc3)CC2)cc1", "inhibition": "38% (inactive)"}
{"smiles": "Cc1cc2c(cc1Cl)N(C(=O)Nc1cc(F)cc(-c3cncnc3)c1)CC2", "inhibition": "-4% (inactive)"}
{"smiles": "COc1ccc(C2=CCN(c3ccc(Cl)c(Cl)c3)C2=O)cc1OCCN1CCCCC1", "inhibition": "19% (inactive)"}
{"smiles": "COc1ccc(CNC(=O)c2cnc3c(O)cccc3c2Nc2cccc(NC(=O)c3ccc(Cl)c([N+](=O)[O-])c3)c2)cc1", "inhibition": "48% (inactive)"}
{"smiles": "C=CCN1C(=O)C(=Cc2cc(Br)ccc2O)SC1=Nc1ccccc1", "inhibition": "-4% (inactive)"}
{"smiles": "O=C(Nc1ccc(F)cc1)NC1CCN(c2ccnc3cc(Cl)ccc23)C1", "note": "(stereo not given)", "inhibition": "17% (inactive)"}
{"smiles": "CC(C)c1ccc(CN2CCC(NC(=O)c3ccc(-c4cccc(F)c4)s3)CC2)cc1", "inhibition": "47% (inactive)"}
{"smiles": "O=C(Nc1ccc(OC2CCN(Cc3ccccc3)C2)c(Cl)c1)c1ccco1", "note": "(stereo not given)", "inhibition": "13% (inactive)"}
{"smiles": "CN1CCN(Cc2cccc(-c3cc4nccc(Nc5ccc(Oc6ccccc6)cc5)c4cc3Cl)c2)CC1", "inhibition": "10% (inactive)"}
{"smiles": "COc1ccc(CC(=O)NC(CCCN2CCC(c3ccccc3)CC2)c2ccc(Cl)c(Cl)c2)cc1OC", "note": "(stereo not given)", "inhibition": "28% (inactive)"}
{"smiles": "NC1CCN(Cc2cccc(-c3cccc(-c4nc5ccccc5[nH]4)c3)c2)C1", "note": "(stereo not given)", "inhibition": "14% (inactive)"}
{"smiles": "COc1c(Br)cc(Br)cc1C(C)=O", "inhibition": "3% (inactive)"}
{"smiles": "N[C@@H](CCNC1CCN(c2cccc(C(F)(F)F)c2)CC1)Cc1ccc(F)c(F)c1", "inhibition": "100% (active)"}
{"smiles": "COc1ccc(CN2CCCN(Cc3cccc(NC(=O)c4ccc(Cl)c(Cl)c4)c3)CC2)cc1", "inhibition": "38% (inactive)"}
{"smiles": "CN(C)CCOc1cc(O)c2c(c1)OC(C)(C)C=C2c1cccs1", "inhibition": "29% (inactive)"}
{"smiles": "COc1nc(-n2ccc(=N)cc2)nc2ccccc12", "inhibition": "15% (inactive)"}
{"smiles": "CCC(C)C(COC(=O)c1cc(OC)c(OC)c(OC)c1)N(C)CCN(C)C(COC(=O)c1cc(OC)c(OC)c(OC)c1)C(C)CC", "note": "(stereo not given)", "inhibition": "20% (inactive)"}
{"smiles": "CSc1ccc(C=CC(=O)NC(=O)c2ccccc2O)cc1", "inhibition": "2% (inactive)"}
{"smiles": "O=C(N[C@@H](CC1CCCCC1)C(=O)NCc1cccc2ccccc12)c1ccc(O)c(-c2ccc(Cl)c(Cl)c2)c1", "inhibition": "-9% (inactive)"}
{"smiles": "Cc1ccc(C(C)C)c(Oc2cnc(NC(CO)c3ccccc3)nc2N)c1", "note": "(stereo not given)", "inhibition": "27% (inactive)"}
{"smiles": "CS(=O)(=O)CCNCc1nc(-c2ccc3c(=O)[nH]cnc3c2)cs1", "inhibition": "81% (active)"}
{"smiles": "CN1CCN(c2cccc(-c3nnc(-c4ccc(OCC(=O)NCc5ccc(C(F)(F)F)cc5)c([N+](=O)[O-])c4)o3)c2)CC1", "inhibition": "35% (inactive)"}
{"smiles": "COC(=O)c1sc2ccccc2c1NC(=O)c1ccc(C)c(C)c1", "inhibition": "4% (inactive)"}
{"smiles": "c1ccc(CN2CCN(c3cc(-c4cncc(-c5ccccc5)c4)nc(-c4ccccc4)n3)CC2)cc1", "inhibition": "9% (inactive)"}
{"smiles": "CCC(C)CN1CCN(c2ccc(NC(=O)c3cccs3)cc2)CC1C", "note": "(stereo not given)", "inhibition": "-3% (inactive)"}
{"smiles": "COc1ccc2nc3cc(Cl)ccc3c(Nc3ccc(O)c(CN4CC5CCC(CC5)C4)c3)c2c1", "inhibition": "17% (inactive)"}
{"smiles": "CC(C)(O)CC(C)(C)c1cc(Cl)ccc1O", "inhibition": "5% (inactive)"}
{"smiles": "COc1ccc(NS(=O)(=O)c2ccc(C(=O)Nc3ccc(OC(F)(F)F)cc3)cc2)cc1N1CCN(CC2CC2)CC1", "inhibition": "18% (inactive)"}
{"smiles": "COc1ccc2nccc([C@@H](O)CN3CCC(NC(=O)c4cc5cccnc5[nH]4)CC3)c2c1", "inhibition": "-8% (inactive)"}
